Most compounds without a hit are left out; they make up all but 0.9% or so of the library.
PPARg SRC-3 ag: PPARgamma agonists recruiting SRC-3 coactivator, primary screen, biochemical | 0.26% of 200,000 active | Peroxisome proliferator-activated receptor gamma (Homo sapiens), P37231 | activation, % at 8 µM | AID 731, 2007 | biochemical PPARgamma/SRC-3 coactivator recruitment assay; in the data active means activation above about 23%
SRC1 TRFRET art: TR-FRET detection interference compounds, primary screen, artefact control for PPARgamma SRC-1 recruitment agonists, biochemical, TR-FRET emission ratio. TR-FRET detection artefact counter-screen; hits give high values. TR-FRET ratio at 8 µM. 0.34% of 99,000 active; in the data active means TR-FRET ratio above about 2300
PPARg SRC1 recr: PPARgamma agonists recruiting SRC-1 coactivator, primary screen, biochemical | PPARgamma-SRC-1 coactivator recruitment biochemical assay | activation, % at 8 µM | 0.41% of 200,000 active | Peroxisome proliferator-activated receptor gamma (Homo sapiens), P37231; in the data active means activation above about 19%
SRC3 TRFRET art: TR-FRET detection interference compounds, artefact control for PPARgamma SRC-3 recruitment agonists, biochemical, TR-FRET ratio | TR-FRET artefact counter-screen, PPARgamma/SRC-3 format; hits give high values | 0.39% of 99,000 active | TR-FRET ratio at 8 µM; in the data active means TR-FRET ratio above about 2000
PPARg SRC-2 ag: agonists of PPARg-SRC-2 recruitment, primary screen, biochemical, HTS; Peroxisome proliferator-activated receptor gamma (Homo sapiens), P37231; PPARgamma LBD-SRC-2 recruitment; activation, % at 8 µM; 0.34% of 200,000 active
TR-FRET SRC-2 ct: TR-FRET signal artefacts, primary screen, artefact control for PPARgamma SRC-2 agonist project, biochemical. 0.4% of 200,000 active. AID 1049, 2008. TR-FRET ratio at 8 µM. TR-FRET artefact counter-screen; hits give high values; in the data active means TR-FRET ratio above about 2000
PPARg SRC2 ag: agonists of PPARgamma SRC-2 coactivator recruitment, confirmation, biochemical, HTS; shares compounds with PPARg SRC-3 ag; 52% of 790 active; AID 1297, 2008; activation, % at 8 µM; biochemical SRC-2 recruitment by PPARgamma
PPARg SRC1 conf: PPARgamma agonists recruiting SRC-1 coactivator, confirmation, biochemical; 43% of 790 active; PPARgamma–SRC-1 coactivator recruitment biochemical assay; activation, % at 8 µM; shares compounds with PPARg SRC-3 ag; in the data active means activation above about 20%
PPARg SRC3 ag: PPARgamma-driven SRC-3 coactivator recruitment agonists, confirmation, biochemical; shares compounds with PPARg SRC-3 ag; biochemical PPARgamma-SRC-3 coactivator recruitment, agonist mode; activation, % at 8 µM; 29% of 790 active; AID 1301, 2008; in the data active means activation above about 24%
Large screens that a line does not name were inactive (follow-up assays come after a bar, where shown). Unless noted, no stated cut-off is given here; in the data, active means activation above about 22%; inactive means the rest.

N#Cc1c(SCC(N)=O)nc2c(c1-c1ccc(OCc3ccccc3)cc1)CCCC2	PPARg SRC-3 ag 70.6, PPARg SRC1 recr 63.1 (no result: SRC1 TRFRET art, SRC3 TRFRET art)
O=C(O)CSc1ncnc2c1oc1ccccc12	PPARg SRC1 recr 19.3, PPARg SRC-2 ag 26.2 (no result: SRC1 TRFRET art, SRC3 TRFRET art) | PPARg SRC2 ag inactive | PPARg SRC1 conf inactive | PPARg SRC3 ag inactive
Cc1cc(=O)[nH]c(N/N=C/c2sccc2C)n1	none
N#Cc1ccccc1Sc1ccccc1C(=O)OCc1nnc(-c2ccccc2)o1	TR-FRET SRC-2 ct 2002 (no result: SRC1 TRFRET art, SRC3 TRFRET art)
Cc1ccc(NC(=O)CSc2nnc(-c3ccc(S(=O)(=O)N4CCCC4)cc3)o2)cc1C	PPARg SRC1 recr 21 (no result: SRC1 TRFRET art, SRC3 TRFRET art)
Cc1ccc(-c2nc(NCC3CCCO3)sc2C)cc1 (stereo not drawn)	none
c1ccc(-c2nnc(OCC3CCCO3)c3ccccc23)cc1 (stereo not drawn)	none
CCOc1ccc(C(=O)NCC(=O)OCC(=O)Nc2ccc(C)c(S(=O)(=O)N(C)C)c2)cc1	none
COc1ccc(Cl)cc1-c1n[nH]c(=S)o1	PPARg SRC-3 ag 119, PPARg SRC1 recr 57, PPARg SRC-2 ag 104, TR-FRET SRC-2 ct 3750 (no result: SRC1 TRFRET art, SRC3 TRFRET art) | PPARg SRC2 ag 72 | PPARg SRC1 conf 50 | PPARg SRC3 ag 49
Cn1c(=O)c2[nH]c(-c3ccccc3Cl)c(O)c2n(C)c1=O	none
CCOC12NC(=O)CC(=O)N1C(c1ccccc1)=CS2 (stereo not drawn)	SRC3 TRFRET art 2220
CNC(=S)N1N=C(c2ccc(C)cc2)CC1c1ccc(Br)cc1 (stereo not drawn)	TR-FRET SRC-2 ct 2002 (no result: SRC1 TRFRET art, SRC3 TRFRET art)
O=C(COc1ccccc1)NCC(=O)Nc1cccc(S(=O)(=O)NC2=NCCC2)c1	none
Cc1ccccc1C1C2=C(Nc3[nH]n(-c4ccccc4)c(=O)c31)c1ccccc1C2=O (stereo not drawn)	PPARg SRC-3 ag 35, PPARg SRC1 recr 23 | PPARg SRC2 ag 23 | PPARg SRC1 conf 30 | PPARg SRC3 ag 35
Cc1ccccc1C(=O)Nc1nnc(-c2ccco2)s1	SRC1 TRFRET art 2497, PPARg SRC1 recr 24, TR-FRET SRC-2 ct 2099 | PPARg SRC2 ag 42 | PPARg SRC1 conf 36 | PPARg SRC3 ag 26
COc1ccc(Br)cc1-c1nc(CCl)cs1	PPARg SRC-3 ag 42, SRC1 TRFRET art 3749, PPARg SRC1 recr 62, SRC3 TRFRET art 3363, PPARg SRC-2 ag 62, TR-FRET SRC-2 ct 3230 | PPARg SRC2 ag 59 | PPARg SRC1 conf 43 | PPARg SRC3 ag 41
S=C(Nc1ccc(Cc2ccncc2)cc1)Nc1cccc(Cl)c1	none
Cc1cn(S(=O)(=O)c2ccc(Br)c3ccccc23)cn1	PPARg SRC-3 ag 52, PPARg SRC1 recr 31, PPARg SRC-2 ag 49, TR-FRET SRC-2 ct 2712 (no result: SRC1 TRFRET art, SRC3 TRFRET art) | PPARg SRC2 ag 40 | PPARg SRC1 conf 26 | PPARg SRC3 ag 28
C=CCSC1=Nc2sccc2C2=NC(=O)CN12	PPARg SRC-2 ag 23 (no result: SRC1 TRFRET art, SRC3 TRFRET art) | PPARg SRC2 ag inactive | PPARg SRC1 conf inactive | PPARg SRC3 ag inactive
O=C1CC(Sc2nnc(-c3ccccc3)o2)C(=O)N1c1ccccc1 (stereo not drawn)	PPARg SRC-3 ag 31, PPARg SRC1 recr 20, PPARg SRC-2 ag 39 (no result: SRC1 TRFRET art, SRC3 TRFRET art) | PPARg SRC2 ag 28 | PPARg SRC1 conf 21 | PPARg SRC3 ag inactive
CCC(C)NC(=O)c1c(-c2cc(Cl)c(OC)c(Cl)c2)noc1C (stereo not drawn)	none
N#CC1=C(N)OC2=C(CC/C2=C\c2ccc(F)cc2)C1c1ccc(F)cc1 (stereo not drawn)	none
Cc1cc(NC(=O)c2cc(-c3cccs3)nc3ccccc23)no1	none (no result: SRC1 TRFRET art, SRC3 TRFRET art)
O=C(NCCCCNC(=O)c1ccc(Cl)s1)c1ccc(Cl)s1	none (no result: SRC1 TRFRET art, SRC3 TRFRET art)
Cc1csc(NC(=O)CSc2nnc(-c3ccoc3C)n2Cc2ccco2)n1	none (no result: SRC1 TRFRET art, SRC3 TRFRET art)
CCN(C(=O)CSc1nc2ccccc2n1CCc1ccccc1)C1CCS(=O)(=O)C1 (stereo not drawn)	none (no result: SRC1 TRFRET art, SRC3 TRFRET art)
CC(C)N1C(=S)N(Cc2ccco2)C(=O)C1CC(=O)Nc1ccccc1 (stereo not drawn)	none
COc1ccc(-c2oc3ncnc(NCCCN4CCOCC4)c3c2-c2ccc(OC)cc2)cc1	none (no result: SRC1 TRFRET art, SRC3 TRFRET art)
Cc1ccc2nc(-c3cccc(NC(=O)c4ccc5c(c4)OCCO5)c3)oc2c1	none (no result: SRC1 TRFRET art, SRC3 TRFRET art)
FC(F)Oc1ccc(NC(=S)NCc2ccccc2)cc1	none
NC(=S)NN=C1c2cc(S(=O)(=O)N3CCOCC3)ccc2-c2ccc(S(=O)(=O)N3CCOCC3)cc21	SRC1 TRFRET art 2316
c1cncc(-c2nc(N3CCOCC3)c3ccccc3n2)c1	none (no result: SRC1 TRFRET art, SRC3 TRFRET art)
COCCn1c(N)c(N(Cc2ccccc2)C(=O)c2oc3ccccc3c2C)c(=O)[nH]c1=O	none
N#CC(=C=[N-])C1=C(C#N)C(c2ccccc2F)C([n+]2ccccc2)C(O)(C2CC2)N1 (stereo not drawn)	PPARg SRC-3 ag 71, PPARg SRC1 recr 32, PPARg SRC-2 ag 75, TR-FRET SRC-2 ct 3792 (no result: SRC1 TRFRET art, SRC3 TRFRET art) | PPARg SRC2 ag inactive | PPARg SRC1 conf inactive | PPARg SRC3 ag inactive
CCOC(=O)N1CCN(C(=O)c2cc3c(s2)-c2ccccc2OC3)CC1	PPARg SRC-3 ag 38, PPARg SRC1 recr 20 (no result: SRC1 TRFRET art, SRC3 TRFRET art) | PPARg SRC2 ag inactive | PPARg SRC1 conf inactive | PPARg SRC3 ag inactive
COc1ccc(-c2nc(-c3cccs3)c(-c3cccs3)[nH]2)cc1OC	PPARg SRC-3 ag 30, PPARg SRC1 recr 23, PPARg SRC-2 ag 28, TR-FRET SRC-2 ct 2267 (no result: SRC1 TRFRET art, SRC3 TRFRET art) | PPARg SRC2 ag 35 | PPARg SRC1 conf 31 | PPARg SRC3 ag 26
COc1ccc(-n2ncc3c(NC(C)C)ncnc32)cc1	PPARg SRC1 recr 19 (no result: SRC1 TRFRET art, SRC3 TRFRET art) | PPARg SRC2 ag inactive | PPARg SRC1 conf inactive | PPARg SRC3 ag inactive
OCCSc1ncnc2c1oc1ccccc12	PPARg SRC-2 ag 23.4 (no result: SRC1 TRFRET art, SRC3 TRFRET art) | PPARg SRC2 ag 27.7 | PPARg SRC1 conf 21.8 | PPARg SRC3 ag inactive
O=C(c1cc(-c2ccncc2)nc2ccccc12)N1CCN(c2ccc(N3CCOCC3)nn2)CC1	none (no result: SRC1 TRFRET art, SRC3 TRFRET art)
